NPC1 prom act = qHTS Assay for NPC1 Promoter Activators | Huh7 NPC1 promoter luciferase reporter, 24 h | 320,000 tested, 2.4% active | Potency, µM (series often up to 9.22 µM), inactives show at the highest dose activation, hits mostly activators; note: % of control where 0% means no effect; nearly all actives have a fitted effect of over 60% in size
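In 1536-well qHTS, Huh7 cells harboring an NPC1 promoter–luciferase construct received compound for 24 h; activation was quantified by luminescence following luciferase reagent addition.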
ELG1 genotox = qHTS screen for small molecules that induce genotoxicity in human embryonic kidney (HEK293T) cells expressing luciferase-tagged ELG1. AID 504466, 2011. 330,000 tested, 1.3% active. Potency, µM (highest dose often 46 µM), for the others: at the top dose activity change, positive = activation, actives largely listed as activators. HEK293T ELG1-luciferase reporter, luminescence, 16 h; note: % of control where 0% means no effect; nearly all actives have a fitted effect of over 60% in size
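Luminescence read-out: rising ELG1-luciferase signal, reflecting elevated ELG1 protein under genetic stress, flags genotoxic compounds. Cells were treated for 16 hr at 37 °C before ONE-Glo detection.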
Rab9 promoter act = qHTS Assay for Rab9 Promoter Activators; Huh7 Rab9 promoter-luciferase reporter, luminescence, 24 h; Potency, µM (highest dose often 9.22 µM), for the others: at the highest dose activation, negative = inhibition, usual class: activators; 320,000 tested, 2.8% active; note: % of control where 0% means no effect; nearly all actives have a fitted effect of over 60% in size
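Cells were plated at 1500 per well in reduced-serum medium with 10% FBS and left 2 h. Compound in DMSO was then added for 24 h at 37 °C. Reporter signal was read by luminescence after 10 min with luciferase detection reagent.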
SMN2 splice up = qHTS Assay for Enhancers of SMN2 Splice Variant Expression; HEK293 SMN2-luciferase splicing reporter, luminescence, 30-36 h; Potency, µM (highest dose often 46.1 µM), for inactives: at the top dose activity change, positive = activation, hits mostly activators; 210,000 tested, 2.8% active; AID 1458, 2008; note: % of control where 0% means no effect; nearly all actives have a fitted effect of over 55% in size
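qHTS luciferase splicing reporter: luminescence rises when SMN2 exon 7 is included in transfected HEK293 cells. Compound exposure lasted 30-36 h at 37C, with 4.5 mM final sodium butyrate as control, followed by a ONE-Glo read.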
FLuc modulator = qHTS profiling assay for firefly luciferase inhibitor/activator using purifed enzyme and Km concentrations of substrates (counterscreen for miR-21 project). Luciferin 4-monooxygenase (Photinus pyralis), P08659. purified FLuc, Km substrates, luminescence inhibition. Potency, µM (highest dose often 57.5 µM), for inactives: top-dose activity change, negative = inhibition, actives largely listed as inhibitors. 360,000 tested, 6.9% active;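 note: plate controls were vehicle for no effect and reference inhibitor for full effect; nearly all actives have a fitted effect of over 55% in size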
Target sequence (P08659 whole entry, looked up): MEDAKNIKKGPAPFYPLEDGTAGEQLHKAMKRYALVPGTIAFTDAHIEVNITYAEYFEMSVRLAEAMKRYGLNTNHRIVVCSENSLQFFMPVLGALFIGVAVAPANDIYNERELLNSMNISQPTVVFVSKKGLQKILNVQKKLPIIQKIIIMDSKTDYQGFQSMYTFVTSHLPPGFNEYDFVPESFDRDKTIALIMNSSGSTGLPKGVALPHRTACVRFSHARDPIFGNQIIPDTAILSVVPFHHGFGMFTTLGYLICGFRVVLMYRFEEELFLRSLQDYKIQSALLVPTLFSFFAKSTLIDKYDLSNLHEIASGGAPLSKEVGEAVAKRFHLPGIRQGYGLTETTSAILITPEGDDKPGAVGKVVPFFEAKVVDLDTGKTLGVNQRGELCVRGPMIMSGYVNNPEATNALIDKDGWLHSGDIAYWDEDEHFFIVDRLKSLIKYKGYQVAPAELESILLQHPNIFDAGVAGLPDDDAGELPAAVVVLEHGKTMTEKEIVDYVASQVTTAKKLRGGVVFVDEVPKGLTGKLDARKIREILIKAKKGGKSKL
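Purified P. pyralis luciferase, 10 nM final, with Km-level 10 uM D-luciferin and 10 uM ATP in 50 mM Tris acetate pH 7.5, 10 mM Mg acetate, 0.01% Tween-20, 0.05% BSA; 6-point qHTS titration about 60 µM downward; luminescence read.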
KinaseGlo FLuc = Counterscreen for Luciferase (Kinase-Glo TM) Inhibition; Luciferin 4-monooxygenase (Photuris pensylvanica), Q27757; Kinase-Glo luciferase, ATP luminescence, 8 min; Potency, µM (doses to about 38.3 µM), without a hit: at the top dose activity change, negative = inhibition, hits mostly inhibitors; 200,000 tested, 0.28% active; note: % is set by controls: 0 for no effect and ±100 for the full control effect; nearly all actives have a fitted effect of over 60% in size
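Kinase-Glo luciferase light output from ATP and luciferin was measured with 10 uM ATP, within the enzyme's linear range. Buffer: 50 mM imidazole pH 7.2, 50 mM KCl, 7 mM MgCl2, 0.01% Tween 20, 0.05% BSA; luminescence read after 8 min at ambient temperature.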
* hit, by the source's call; ? = inconclusive; nt = no result shown; [ ] = dose if it differs, or a comment. The list is not random: actives were taken first. Their share in the collection is about 7.4%. Calls come from the whole dose curve; as a rule, active = well fitted curve in the direction sought with a large enough effect; inconclusive = small, poorly fitted or top-dose-only effect, or another doubt; inactive = no such curve, though single readings can be large; an effect the other way counts as inactive or inconclusive. Potency is the fitted concentration of half-maximal effect.

SMILES	NPC1 prom act	ELG1 genotox	Rab9 promoter act	SMN2 splice up	FLuc modulator	KinaseGlo FLuc
O=C(O)c1cc(-c2c[nH]c3ccccc23)nc2ccc3ccccc3c12	17%	-11%	17%	3%	1.2µM*	5%
COc1ccc(NC(=O)c2ccc3oc(=O)c(S(=O)(=O)c4ccc(C)cc4)cc3c2)cc1OC	nt	nt	nt	-4%	-1%	nt
CCC(Sc1nnc(C)n2c1cc1occc12)C(=O)Nc1ccccc1OC (stereo not given)	nt	nt	nt	nt	0%	nt
O=c1sc2ccccc2n1CCCOc1ccccc1	3.2µM*	19%	2.5µM*	?	11µM*	-5%
COc1ccc(NC(=O)Cn2c(=O)n(Cc3ccco3)c(=O)c3sc4ccccc4c32)cc1Cl	nt	nt	nt	-7%	-2%	nt
CCC(C)NC(=O)c1sc2nc(C)c(C(=O)Nc3ccc(C)cc3C)c(-c3ccccc3Cl)c2c1N (stereo not given)	nt	nt	nt	-9%	-15%	nt
Cc1ccc(NC(=O)c2ccoc2C)cc1C	?	?	2.8µM*	16µM*	?	10µM*
COCCn1cnnc1SCC(=O)Nc1cc(C)on1	nt	5%	nt	nt	nt	nt
O=C(NN=C1CCCCCC1)c1cc(-c2ccccc2)nc2ccccc12	-9%	2%	-4%	13%	17µM*	-3%
Cc1nc2cc(-c3cccc(F)c3)nn2c(C)c1CCC(=O)N1CCN(c2ccccn2)CC1	1%	-4%	-3%	nt	-9%	nt
Nc1c(-c2ccc(Cl)cc2)cnn1-c1ccccc1	2.2µM*	6.5µM*	0.89µM*	nt	4.8µM*	nt
COc1ccccc1OCC(=O)Nc1cccc(-c2nnc(-c3ccco3)o2)c1	29%	-7%	15%	18µM*	12µM*	-3%
Cc1ccc2nc(-c3ccc(NC(=O)c4ccccc4S(C)(=O)=O)cc3)sc2c1	nt	nt	nt	nt	21µM*	nt
N/C(=N\OC(=O)c1ccc(=O)n(Cc2ccccc2)c1)c1ccccn1	0%	14%	3%	-5%	?	0%
N#Cc1c(NC(=O)CCCC(=O)O)sc2c1CCCCC2	?	?	?	1.3µM*	2.1µM*	-3%
CC1=NC(=O)C(N=Nc2ccccc2C(=O)O)N1c1ccccc1 (stereo not given)	7%	-7%	26%	12%	15µM*	2%
Cc1csc(Nc2cccc3ccccc23)n1	-1%	0%	7%	5%	?	-1%
CC(=O)Nc1ccc(OCc2cnc(Cl)s2)cc1	13%	10%	24%	12%	-14%	1%
COc1ccc2nc(C)cc(N/N=C/c3ccccc3)c2c1	-2%	4%	-5%	nt	9.5µM*	nt
CCOC(=O)Nc1ccc(NC(=O)c2ccccc2F)cc1	?	?	3.5µM*	?	?	-7%
Cc1ccccc1NC(=O)COc1ccc2oc3c(c2c1)CCCC3	nt	nt	nt	-2%	-2%	nt
Cc1ccc(OCC(=O)N/N=C\c2ccc(-c3cccc(C(=O)O)c3)o2)c(C)c1	12%	14%	13%	29%	6.7µM*	-1%
Cc1ccc(NC(=O)Nc2ccccc2C(N)=O)cc1	17%	12%	15%	nt	2.7µM*	nt
c1ccc(Oc2ccc(-c3ccn[nH]3)cc2)cc1	?	?	3.2µM*	nt	11µM*	nt
O=C(OCC(=O)N1CCN(C(=O)c2ccco2)CC1)c1ccccc1OCc1ccccc1	2%	0%	-4%	-7%	-3%	-3%
SMILES	NPC1 prom act	ELG1 genotox	Rab9 promoter act	SMN2 splice up	FLuc modulator	KinaseGlo FLuc
NS(=O)(=O)c1cc(C(=O)OCC(=O)c2ccc3c(c2)OCCO3)ccc1Cl	2.8µM*	?	2.8µM*	-1%	0.21µM*	-3%
CCOC(=O)c1cc(=O)n2[nH]c(-c3ccc(C)cc3)cc2n1	-2%	?	-1%	?	13µM*	0%
CCN(CC)c1cc(C)c2cc(NC(=O)/C=C/c3ccccc3OC(C)C)ccc2n1	nt	nt	nt	2%	-3%	nt
COc1ccc(-c2csc(N3CCC(c4ccccc4)C3)n2)cc1 (stereo not given)	?	12%	?	-23%	4.3µM*	0%
COc1ccc(-c2cc3nc(N)cc(=O)n3[nH]2)cc1	nt	nt	nt	9%	-13%	nt
CCOc1ccccc1CNC(=O)CCc1c(C)nn(-c2ccc(N3CCCCC3)nn2)c1C	nt	nt	nt	nt	-17%	nt
Cc1ccccc1CCNC(=O)c1ccc2c(c1)nc1n2CCC(C)C1 (stereo not given)	nt	nt	nt	nt	8.5µM*	nt
C=CCNc1nc(Nc2ccccc2F)nc(OCC)n1	4µM*	19%	4µM*	11µM*	21µM*	-2%
O=C(Nc1ccc(F)cc1)Nc1ccc(Cl)cn1	26%	?	?	?	-4%[2.3 µM]	2%
Brc1cc2c(cc1COc1ccc(-c3nn[nH]n3)cc1)OCO2	6%	14%	18%	15%	?	-2%
COc1ccc(CCNC(=O)NCc2noc3ccc(C)cc23)c(OC)c1	nt	nt	nt	nt	-10%	nt
CC(=O)Nc1ccc(/C=C2\CCc3ccccc3C2=O)cc1	3.2µM*	?	?	nt	6.7µM*	nt
N#Cc1ccccc1NC(=O)CN1C(=O)NC(Cc2c[nH]c3ccccc23)C1=O (stereo not given)	1%	1%	0%	nt	9.5µM*	nt
Cn1cccc1C(=O)NCC1COc2ccccc2O1 (stereo not given)	?	16%	3.2µM*	nt	2%	nt
O=c1c(Cl)c(NCc2ccccc2Cl)cnn1C12CC3CC(CC(C3)C1)C2	-4%	1%	-4%	-51%	12µM*	5%
Cn1c2cc(Br)sc2c2cnn(Cc3c(F)cccc3F)c(=O)c21	8%	nt	-3%	nt	9%	nt
CCOC(=O)c1cccc(NC(=O)CCc2nnc3ccc(N4CCCCC4)nn23)c1	-2%	0%	-3%	nt	2%	nt
O=C(c1csnn1)N1CCC2(CCCN(C(c3ccccc3)c3ccccc3)C2)CC1	nt	nt	nt	-25%	nt	0%
Cc1ccc(CNC(=O)C2CCN(c3nn4cc(-c5ccc(F)cc5)nc4s3)CC2)cc1	nt	nt	nt	nt	-1%	nt
CC(C)(C)c1ccc(C(=O)/C=C2\NC(=O)CS2)cc1	0.4µM*	?	0.63µM*	3.2µM*	0.3µM*	-8%
C[C@@H](C(=O)Nc1ccc2ccccc2c1)[C@H]1C[C@]1(C)[C@H](NC(=O)Oc1ccc(F)cc1)c1ccccc1	nt	nt	nt	-10%	nt	0%

Bioassay records (PubChem BioAssay)
